Source: PubChem BioAssay (NCATS)
Inconclusive results are not listed. Where a call stands in place of a potency, no number is given. The source made the active and inactive calls. Calls come from the whole dose curve; as a rule, active = well fitted inhibition curve with a large enough effect; inconclusive = small, poorly fitted or top-dose-only effect; inactive = flat fitted curve, though single readings scatter.

These compounds were tested against Calcium and integrin-binding protein 1 (Homo sapiens) (UniProt Q99828) (assay: Primary qHTS for Identification of Calcium Integrin Binding Protein 1 (CIB1) Competitor (AID 1508620;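 note: GST tagged CIB1 binding a fluorescein labelled alphaIIb integrin peptide tracer; top concentration of the series differs between compounds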)). Conditions: CIB1-GST / FITC-alphaIIb peptide fluorescence polarization; series mostly up to 114 µM.
Outline: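 CIB1-GST (1 uM final) and compound incubated 15 min at room temperature before adding FITC-alphaIIb peptide tracer (100 nM final). Competition for binding read by fluorescence polarization (ex 480, em 540) after another 15 min at room temperature.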

Sequence of Calcium and integrin-binding protein 1 (Homo sapiens) (Q99828 whole entry, looked up): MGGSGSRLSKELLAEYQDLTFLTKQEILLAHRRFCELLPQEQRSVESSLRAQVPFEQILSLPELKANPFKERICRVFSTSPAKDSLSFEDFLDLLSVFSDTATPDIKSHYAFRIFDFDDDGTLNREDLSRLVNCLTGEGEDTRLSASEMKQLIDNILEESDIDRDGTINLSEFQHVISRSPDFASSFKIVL

SMILES	Potency
CN(C)c1ccnc2sc3c(=O)n(N4CCCCCC4)cnc3c12	inactive
CC1(C)CC[C@]23CO[C@@]4(CCC5[C@@]6(C)CC[C@H](O[C@@H]7OC[C@H](O[C@@H]8O[C@H](CO)[C@@H](O)[C@H](O)[C@H]8O[C@@H]8OC[C@@H](O)[C@H](O)[C@H]8O)[C@H](O)[C@H]7O[C@@H]7O[C@H](CO)[C@@H](O)[C@H](O)[C@H]7O)[C@@](C)(CO)C6CC[C@@]5(C)[C@]4(C)C[C@H]2O)[C@@H]3C1 (stereo partly specified)	inactive
CC1(C)CC[C@]2(C(=O)O)CC[C@]3(C)C(=CCC4[C@@]5(C)C[C@@H](O)[C@H](O)[C@@](C)(CO)C5CC[C@]43C)[C@@H]2[C@@H]1O (stereo partly specified)	inactive
Cc1ccc(N2CCN(S(=O)(=O)N3CCCCC3)CC2)c(C)c1	inactive
CC(C)NC(=O)N1CC[C@H](N=C2Nc3cc(F)ccc3N(CC(F)F)c3ccc(Cl)cc32)C1	inactive
C=C1C(=O)OC2/C=C(\C)CC/C=C(\C=O)C(OC)C(OC(=O)C(C)CC)C12 (stereo unspecified)	inactive
